Experimental data from PubChem BioAssay (Tox21).
Inconclusive results are not listed. Calls of active or inactive are those of the source. Calls come from the whole dose curve; as a rule, active = well fitted curve in the direction sought with a large enough effect in the repeat runs; inconclusive = weak or mixed curves; inactive = no such curve, though single readings can be large; an effect the other way counts as inactive or inconclusive.

Experiments:
[1] = Caspase-3/7 induction in HepG2 cells by small molecules, qHTS assay (AID 1346978); note: nearly all actives have a fitted effect of over 15% in size
Procedure, shortened: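 Caspase-3/7 induction was measured by Caspase-Glo 3/7 luminescence (30 min, room temperature) after a 17 hr compound exposure of wild-type HepG2 cells seeded at 2,000 per well and pre-incubated 5 hr.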

[2] = Caspase-3/7 induction in CHO-K1 cells by small molecules, qHTS cell viability counter screen (AID 1346979); note: nearly all actives have a fitted effect of over 35% in size; note: potency is the fitted concentration of half-maximal effect
Procedure, shortened: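 Cells (CHO-K1, wild type) are plated at 1,500 per well and incubated 5hr. Test compounds in DMSO are then pinned in, followed by 16hr at 37C and 5% CO2. Viability is read by CellTiter-Fluor fluorescence after 1hr.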

[3] = Caspase-3/7 induction in CHO-K1 cells by small molecules, qHTS assay (AID 1346980); note: nearly all actives have a fitted effect of over 15% in size
Procedure, shortened: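 Luminescent Caspase-Glo 3/7 read (30min, room temperature) quantified apoptosis induction. Cells were wild-type CHO-K1, treated with compound for 17hr at 37 C and 5% CO2.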

[4] = Caspase-3/7 induction in HepG2 cells by small molecules, qHTS cell viability counter screen (AID 1346981); note: nearly all actives have a fitted effect of over 30% in size; note: potency is the fitted concentration of half-maximal effect; for activity change, negative = cytotoxicity: series mostly up to about 92 µM
Procedure, shortened: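 Wild-type HepG2 cells (2,000/well) were allowed to settle for 5 hr at 37 C, 5% CO2, then dosed with compounds in DMSO by pin transfer. After 16 hr at 37 C, CellTiter-Fluor was added and fluorescence read 1 hr later.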

[5] = molecular target: Nuclear receptor subfamily 1 group I member 2 (Homo sapiens) (UniProt O75469); test: Human pregnane X receptor (PXR) small molecule agonists, qHTS assay (AID 1346982); note: nearly all actives have a fitted effect of over 35% in size; note: potency is the fitted concentration of half-maximal effect
Procedure, shortened: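 PXR-Luc HepG2 cells (CYP3A4 promoter-driven luciferase) were seeded in medium with 5% charcoal-stripped FBS, left 5 hr at 37 C, then exposed to compounds in DMSO for 24 hr. Luminescence was read after ONE-Glo addition.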

[6] = molecular target: Cytochrome P450 2D6 (Homo sapiens) (UniProt P10635); test: Cytochrome P450 Family 2 Subfamily D Member 6 (CYP2D6) small molecule antagonists: luciferase reporter qHTS assay (AID 1671196); note: nearly all actives have a fitted effect of over 50% in size; note: potency is the fitted concentration of half-maximal effect; for activity change, negative = inhibition: series mostly up to about 120 µM
Procedure, shortened: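 CYP2D6 enzyme–substrate mix was held with compound for 10 min at room temperature, then NADPH regeneration solution was added and the reaction ran 1 h at room temperature. Luciferin product was detected by luminescence after 20 min with detection reagent.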

[7] = molecular target: Cytochrome P450 1A2 (Homo sapiens) (UniProt P05177); test: Cytochrome P450 Family 1 Subfamily A Member 2 (CYP1A2) small molecule antagonists: luciferase reporter qHTS assay (AID 1671199); note: nearly all actives have a fitted effect of over 50% in size; note: potency is the fitted concentration of half-maximal effect; for activity change, negative = inhibition: series mostly up to about 120 µM
Procedure, shortened: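 Human CYP1A2 activity measured with a P450-Glo proluciferin substrate; compounds in DMSO preincubated 10 min at room temperature with enzyme-substrate mix, then NADPH regeneration system added for 1 h. Luciferin detection reagent, 20 min, luminescence read.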

[8] = molecular target: Cytochrome P450 2C9 (Homo sapiens) (UniProt P11712); test: Cytochrome P450 Family 2 Subfamily C Member 9 (CYP2C9) small molecule antagonists: luciferase reporter qHTS assay (AID 1671198); note: nearly all actives have a fitted effect of over 50% in size; note: potency is the fitted concentration of half-maximal effect; for activity change, negative = inhibition: series mostly up to about 120 µM
Procedure, shortened: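 Enzyme-substrate mix preincubated with compound 10 min at room temperature; reaction started with NADPH regeneration solution, 1 h 37C. Luminescent luciferin product read after 20 min detection reagent.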

[9] = molecular target: Voltage-gated inwardly rectifying potassium channel KCNH2 (Homo sapiens) (UniProt Q12809); test: Human Ether-a-go-go-Related Gene (hERG) channel small molecule antagonists: fluorescence cell-based qHTS assay (AID 1671200);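 note: hERG-expressing U2OS cells given a thallium stimulus after FluxOR II dye loading; series mostly up to about 77 µM; nearly all actives have a fitted effect of over 50% in size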
Procedure, shortened: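 Channel function was assessed by thallium flux. Cells seeded the previous day and kept at 37 C took up FluxOR II dye over 1 h in the dark at room temperature, then sat another 10 min before stimulation.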

[10] = molecular target: Cytochrome P450 3A4 (Homo sapiens) (UniProt P08684); test: Cytochrome P450 Family 3 Subfamily A Member 4 (CYP3A4) small molecule antagonists: luciferase reporter qHTS assay (AID 1671201)
Procedure, shortened: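 Compounds in DMSO were pin-transferred onto CYP3A4 enzyme-substrate mix and held 10 min at room temperature. NADPH regenerating solution started the reaction for 1 h; luciferin detection reagent stopped it, and luminescence was read after 20 min.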

[11] = molecular target: Cytochrome P450 2C19 (Homo sapiens) (UniProt P33261); test: Cytochrome P450 Family 2 Subfamily C Member 19 (CYP2C19) small molecule antagonists: luciferase reporter qHTS assay (AID 1671197); note: nearly all actives have a fitted effect of over 65% in size; note: potency is the fitted concentration of half-maximal effect; for activity change, negative = inhibition: series mostly up to about 120 µM
Procedure, shortened: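 Inhibition of CYP2C19 was scored from loss of luminescence in a P450-Glo proluciferin substrate assay, NADPH-started and run 1 h at 37C, with ketoconazole as positive control.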

[12] = molecular target: Nuclear receptor subfamily 1 group I member 2 (Rattus norvegicus) (UniProt Q9R1A7); test: Rat pregnane X receptor (rPXR) activation by small molecules, qHTS assay (AID 1346983); settings: rPXR luciferase reporter cells, One-Glo luminescence, 24 h; max activation: active compounds read high; note: nearly all actives have a fitted effect of over 20% in size
Procedure, shortened: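 Luminescent readout (One-Glo luciferase, 30 min room temperature) followed 24 hr compound treatment at 37 C of rPXR cells plated 2,000 per well and preincubated 5hr; qHTS format with compounds delivered in DMSO.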

[13] = molecular target: Nuclear receptor subfamily 1 group I member 2 (Homo sapiens) (UniProt O75469); test: CYP3A4 induction through human pregnane X receptor (PXR) by small molecules, qHTS assay (AID 1346984); note: nearly all actives have a fitted effect of over 40% in size
Procedure, shortened: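 DPX-2 cells (HepG2 co-transfected with PXR and CYP3A4 promoter-luciferase) treated with compounds 24 h at 37C; luciferin-IPA CYP3A4 substrate 3uM final added for 3 h, then One-Glo; luminescence read. qHTS format.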

[14] = molecular target: Nuclear receptor subfamily 1 group I member 2 (Homo sapiens) (UniProt O75469); test: Human pregnane X receptor (PXR) activation by small molecules, qHTS assay (AID 1346985); note: nearly all actives have a fitted effect of over 40% in size
Procedure, shortened: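 DPX-2 cells (HepG2 co-transfected with a PXR response element and a CYP3A4-promoter luciferase construct) were seeded at 2,000 per well, rested 5 hr at 37C, then exposed to DMSO-dissolved compounds for 24 hr. Activation was read as luciferase luminescence.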
% is set by controls: 0 for no effect and ±100 for the full control effect.

Nuclear receptor subfamily 1 group I member 2 (Homo sapiens), sequence (O75469 whole entry, looked up): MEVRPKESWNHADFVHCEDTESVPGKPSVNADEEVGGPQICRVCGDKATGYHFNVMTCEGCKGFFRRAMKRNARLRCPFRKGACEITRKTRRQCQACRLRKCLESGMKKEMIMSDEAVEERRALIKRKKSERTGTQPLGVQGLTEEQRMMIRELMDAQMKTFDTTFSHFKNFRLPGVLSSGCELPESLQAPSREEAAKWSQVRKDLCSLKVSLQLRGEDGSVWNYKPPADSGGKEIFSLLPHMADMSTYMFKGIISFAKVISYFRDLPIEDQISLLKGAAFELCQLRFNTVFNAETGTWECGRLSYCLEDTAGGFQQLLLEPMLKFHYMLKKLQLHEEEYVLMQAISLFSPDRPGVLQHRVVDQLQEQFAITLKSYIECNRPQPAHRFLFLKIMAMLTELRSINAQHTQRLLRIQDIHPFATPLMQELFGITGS
Voltage-gated inwardly rectifying potassium channel KCNH2 (Homo sapiens), sequence (Q12809 whole entry, looked up): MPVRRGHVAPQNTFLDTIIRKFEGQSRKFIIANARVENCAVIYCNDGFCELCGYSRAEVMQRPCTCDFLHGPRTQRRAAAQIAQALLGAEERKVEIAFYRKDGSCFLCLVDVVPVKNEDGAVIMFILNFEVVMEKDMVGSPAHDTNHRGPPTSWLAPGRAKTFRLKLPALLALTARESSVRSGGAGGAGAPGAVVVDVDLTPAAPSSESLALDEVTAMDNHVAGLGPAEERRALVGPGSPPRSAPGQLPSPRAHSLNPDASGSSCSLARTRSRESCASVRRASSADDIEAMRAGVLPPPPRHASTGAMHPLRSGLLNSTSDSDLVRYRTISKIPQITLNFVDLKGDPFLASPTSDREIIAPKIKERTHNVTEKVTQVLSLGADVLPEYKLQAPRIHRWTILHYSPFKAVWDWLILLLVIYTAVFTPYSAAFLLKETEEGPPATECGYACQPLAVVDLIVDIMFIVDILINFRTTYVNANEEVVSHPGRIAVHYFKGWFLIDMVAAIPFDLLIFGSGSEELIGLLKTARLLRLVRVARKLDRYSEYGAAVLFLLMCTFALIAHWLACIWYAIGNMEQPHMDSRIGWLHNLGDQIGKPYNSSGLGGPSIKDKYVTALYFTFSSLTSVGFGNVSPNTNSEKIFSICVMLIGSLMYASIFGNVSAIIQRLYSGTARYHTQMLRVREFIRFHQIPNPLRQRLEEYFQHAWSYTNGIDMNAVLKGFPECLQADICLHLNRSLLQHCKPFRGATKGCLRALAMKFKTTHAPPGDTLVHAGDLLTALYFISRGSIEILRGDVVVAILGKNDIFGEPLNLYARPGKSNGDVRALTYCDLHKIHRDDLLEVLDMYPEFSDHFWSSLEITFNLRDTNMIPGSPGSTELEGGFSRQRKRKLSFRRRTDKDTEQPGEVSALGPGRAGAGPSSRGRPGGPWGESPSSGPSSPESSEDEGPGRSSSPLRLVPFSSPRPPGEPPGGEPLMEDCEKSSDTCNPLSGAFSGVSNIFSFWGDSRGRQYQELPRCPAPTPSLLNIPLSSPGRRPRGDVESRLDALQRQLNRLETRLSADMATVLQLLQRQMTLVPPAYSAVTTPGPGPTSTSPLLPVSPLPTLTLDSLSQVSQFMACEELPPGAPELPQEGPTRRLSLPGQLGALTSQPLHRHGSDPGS
Nuclear receptor subfamily 1 group I member 2 (Rattus norvegicus), sequence (Q9R1A7 whole entry, looked up): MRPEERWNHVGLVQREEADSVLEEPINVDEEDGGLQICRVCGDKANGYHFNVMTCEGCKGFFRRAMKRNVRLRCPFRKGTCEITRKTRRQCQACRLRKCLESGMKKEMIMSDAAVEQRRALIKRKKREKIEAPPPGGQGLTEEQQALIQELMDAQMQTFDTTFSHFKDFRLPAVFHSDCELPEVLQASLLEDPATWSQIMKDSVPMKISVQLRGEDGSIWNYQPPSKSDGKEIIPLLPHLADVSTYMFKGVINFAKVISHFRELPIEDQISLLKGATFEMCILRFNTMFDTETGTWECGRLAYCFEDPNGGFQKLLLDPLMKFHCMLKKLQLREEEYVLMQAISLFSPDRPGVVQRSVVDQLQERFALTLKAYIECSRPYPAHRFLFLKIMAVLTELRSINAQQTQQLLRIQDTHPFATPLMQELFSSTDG
Cytochrome P450 2C19 (Homo sapiens), sequence (P33261 whole entry, looked up): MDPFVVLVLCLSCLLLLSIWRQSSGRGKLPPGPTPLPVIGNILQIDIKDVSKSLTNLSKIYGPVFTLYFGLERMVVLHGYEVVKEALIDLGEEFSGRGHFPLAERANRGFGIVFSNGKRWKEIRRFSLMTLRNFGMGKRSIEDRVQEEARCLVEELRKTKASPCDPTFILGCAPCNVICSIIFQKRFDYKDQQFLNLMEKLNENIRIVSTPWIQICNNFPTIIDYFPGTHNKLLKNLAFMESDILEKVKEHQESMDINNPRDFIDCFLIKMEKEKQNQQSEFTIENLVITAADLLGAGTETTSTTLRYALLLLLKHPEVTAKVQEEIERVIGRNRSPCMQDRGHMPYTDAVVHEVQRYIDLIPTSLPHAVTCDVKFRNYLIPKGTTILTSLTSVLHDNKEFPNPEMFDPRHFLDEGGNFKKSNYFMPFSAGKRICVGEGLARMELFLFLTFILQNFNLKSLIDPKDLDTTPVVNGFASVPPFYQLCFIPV
Cytochrome P450 1A2 (Homo sapiens), sequence (P05177 whole entry, looked up): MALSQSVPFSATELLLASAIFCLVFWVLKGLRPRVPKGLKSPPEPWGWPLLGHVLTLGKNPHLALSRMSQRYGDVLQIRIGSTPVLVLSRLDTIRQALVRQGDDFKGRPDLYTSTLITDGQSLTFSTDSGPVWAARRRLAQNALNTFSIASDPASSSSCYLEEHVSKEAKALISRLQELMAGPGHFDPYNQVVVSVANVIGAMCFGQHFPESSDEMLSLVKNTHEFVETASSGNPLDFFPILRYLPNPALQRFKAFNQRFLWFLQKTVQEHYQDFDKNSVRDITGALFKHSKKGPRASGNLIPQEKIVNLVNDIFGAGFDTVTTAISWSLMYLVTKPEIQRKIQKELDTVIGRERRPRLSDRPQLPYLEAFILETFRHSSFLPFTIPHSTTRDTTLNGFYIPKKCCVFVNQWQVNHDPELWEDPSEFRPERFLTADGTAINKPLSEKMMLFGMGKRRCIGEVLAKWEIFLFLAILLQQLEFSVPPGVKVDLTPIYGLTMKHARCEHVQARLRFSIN
Cytochrome P450 2C9 (Homo sapiens), sequence (P11712 whole entry, looked up): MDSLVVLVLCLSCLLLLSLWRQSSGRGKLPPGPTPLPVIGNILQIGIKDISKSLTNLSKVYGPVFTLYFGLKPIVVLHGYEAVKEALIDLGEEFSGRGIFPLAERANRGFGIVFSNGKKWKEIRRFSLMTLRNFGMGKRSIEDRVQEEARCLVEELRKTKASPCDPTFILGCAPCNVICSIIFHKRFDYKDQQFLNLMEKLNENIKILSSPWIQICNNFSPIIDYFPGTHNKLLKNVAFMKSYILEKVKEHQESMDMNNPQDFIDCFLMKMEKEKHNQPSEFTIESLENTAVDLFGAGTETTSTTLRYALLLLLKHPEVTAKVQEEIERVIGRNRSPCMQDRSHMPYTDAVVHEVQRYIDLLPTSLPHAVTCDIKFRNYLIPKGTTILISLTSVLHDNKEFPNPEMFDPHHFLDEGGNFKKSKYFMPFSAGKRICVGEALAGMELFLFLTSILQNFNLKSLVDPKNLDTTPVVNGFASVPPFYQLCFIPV
Cytochrome P450 2D6 (Homo sapiens), sequence (P10635 whole entry, looked up): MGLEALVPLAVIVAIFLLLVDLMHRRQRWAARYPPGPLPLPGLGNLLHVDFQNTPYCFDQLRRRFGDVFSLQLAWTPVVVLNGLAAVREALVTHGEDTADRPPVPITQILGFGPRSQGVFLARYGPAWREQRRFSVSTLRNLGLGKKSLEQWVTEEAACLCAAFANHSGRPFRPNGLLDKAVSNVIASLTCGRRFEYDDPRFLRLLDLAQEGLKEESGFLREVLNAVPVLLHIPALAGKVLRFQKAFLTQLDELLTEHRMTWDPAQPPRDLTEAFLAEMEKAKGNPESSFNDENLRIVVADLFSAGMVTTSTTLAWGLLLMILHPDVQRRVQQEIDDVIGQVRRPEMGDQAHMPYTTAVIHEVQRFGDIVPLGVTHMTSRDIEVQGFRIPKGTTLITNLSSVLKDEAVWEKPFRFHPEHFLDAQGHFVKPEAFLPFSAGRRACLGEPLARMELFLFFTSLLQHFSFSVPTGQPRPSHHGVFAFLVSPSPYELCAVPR
Cytochrome P450 3A4 (Homo sapiens), sequence (P08684 whole entry, looked up): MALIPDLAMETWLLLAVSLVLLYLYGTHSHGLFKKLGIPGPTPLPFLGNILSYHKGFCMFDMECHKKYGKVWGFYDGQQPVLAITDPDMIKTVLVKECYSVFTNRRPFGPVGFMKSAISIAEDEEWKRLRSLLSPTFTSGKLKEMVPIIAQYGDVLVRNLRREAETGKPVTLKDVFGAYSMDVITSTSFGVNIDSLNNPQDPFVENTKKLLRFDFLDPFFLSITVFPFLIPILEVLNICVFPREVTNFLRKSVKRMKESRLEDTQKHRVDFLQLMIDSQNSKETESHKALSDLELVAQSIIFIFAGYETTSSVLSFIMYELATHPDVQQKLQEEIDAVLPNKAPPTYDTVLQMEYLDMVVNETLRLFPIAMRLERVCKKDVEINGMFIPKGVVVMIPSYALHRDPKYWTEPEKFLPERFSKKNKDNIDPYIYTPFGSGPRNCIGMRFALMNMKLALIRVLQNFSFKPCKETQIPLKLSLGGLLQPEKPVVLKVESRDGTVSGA

c1ccc(CNc2ncnc3c2ncn3C2CCCCO2)cc1 (configuration not stated)
inactive: Potency [1] | Potency [2] | outcome [3] | Potency [4] | Potency [6]
active: Potency [5] 21.7 µM | Potency [7] 28.3 µM

CCCCCCCCCCCSCC(=O)O
active: Potency [6] 31.7 µM | Potency [8] 71 µM
inactive: Potency [1] | Potency [2] | outcome [3] | Potency [4] | Potency [5] | Potency [7] | Potency [9] | Potency [10]

O=C(O)CCC(=O)OC[C@@H](NC(=O)C(Cl)Cl)[C@H](O)c1ccc([N+](=O)[O-])cc1
inactive: Potency [1] | Potency [2] | outcome [3] | Potency [4] | Potency [5] | Potency [6] | Potency [7] | Potency [9]

CC(=O)C(=O)CC(C)C
active: Potency [11] 35.4 µM
inactive: Potency [1] | Potency [2] | outcome [3] | Potency [4] | Potency [5] | Potency [6] | Potency [9] | Potency [10]

O=C(C(=O)c1ccco1)c1ccco1
inactive: Potency [1] | Potency [2] | outcome [3] | Potency [4] | Potency [5] | Potency [8]
active: Potency [11] 80.4 µM | Potency [7] 35.9 µM

COc1cc(NCc2ccc3nc(N)nc(N)c3c2C)cc(OC)c1OC
inactive: Potency [1] | outcome [3] | max activation [12] -10.1% | Potency [13] | Potency [14] | Potency [9]
active: Potency [2] 26.6 µM | Potency [4] 26.6 µM | Potency [6] 13.8 µM | Potency [11] 9.77 µM | Potency [8] 15.5 µM | Potency [7] 7.76 µM

c1ccc2sc(SSc3nc4ccccc4s3)nc2c1
inactive: caspase activation [1] 1.15% [at 19 µM] | activity change, negative = cytotoxicity [2] 8.61% [at 19 µM] | caspase-3/7 activation [3] -0.79% [at 19 µM] | activity change, negative = cytotoxicity [4] 0.175% [at 19 µM] | max activation [12] -4.43% | Potency [13] | Potency [14] | activity change, negative = inhibition [7] -16.1% [at 23.6 µM] | activity change, negative = inhibition [9] 5.4% [at 15.8 µM]
active: Potency [11] 4.77 µM | Potency [8] 9.52 µM

C=CC(=O)O
inactive: Potency [1] | Potency [2] | outcome [3] | Potency [4] | max activation [12] -1.96% | Potency [13] | Potency [14] | Potency [6] | Potency [7]

CC(C)c1ccc(C(=O)N=C(N)N)cc1S(C)(=O)=O
active: Potency [7] 44.4 µM
inactive: Potency [1] | Potency [2] | outcome [3] | Potency [4] | Potency [5] | Potency [11] | Potency [8] | Potency [9] | Potency [10]

CC1=C2[C@@H]([C@H](C)CC[C@H]2/C=C(\C)C(=O)O)[C@H](O)C1
inactive: Potency [1] | Potency [2] | outcome [3] | Potency [4] | Potency [5] | Potency [11] | Potency [8] | Potency [7] | Potency [9] | Potency [10]

CCOC(=O)N1CCC(Nc2ccc(Cl)cc2N)CC1
inactive: Potency [1] | Potency [2] | outcome [3] | Potency [4] | Potency [5] | Potency [7] | Potency [9] | Potency [10]
active: Potency [11] 4.36 µM | Potency [8] 8.71 µM

CC(C)C1CCC(C(=O)N[C@H](Cc2ccccc2)C(=O)O)CC1 (some centres not stated)
active: Potency [8] 11 µM
inactive: Potency [1] | Potency [2] | outcome [3] | Potency [4] | max activation [12] -2.46% | Potency [14] | Potency [6] | Potency [7] | Potency [9] | Potency [10]

Cc1cccc2sc(N)nc12
active: Potency [5] 55.1 µM | Potency [11] 22.7 µM | Potency [7] 18.1 µM
inactive: Potency [1] | Potency [2] | outcome [3] | Potency [4] | Potency [8] | Potency [9]

CN=C(N)NC(=O)Nc1c(C)cccc1C
inactive: Potency [1] | Potency [2] | outcome [3] | Potency [4] | Potency [5] | Potency [6] | Potency [7] | Potency [9] | Potency [10]

CC(=O)OCC1=C(C(=O)O)N2C(=O)[C@@H](NC(=O)CSc3ccncc3)[C@H]2SC1
active: Potency [6] 11 µM | Potency [8] 13.8 µM
inactive: Potency [1] | Potency [2] | outcome [3] | Potency [4] | max activation [12] -5.99% | Potency [7] | Potency [9]

O=C(Oc1ccccc1)c1ccc2ccccc2c1O
active: Potency [5] 61.1 µM | Potency [11] 79.6 µM | Potency [8] 12.6 µM | Potency [7] 5.64 µM
inactive: Potency [1] | Potency [2] | outcome [3] | Potency [4] | Potency [10]

CCCCOCCOC(=O)c1cccnc1
inactive: Potency [1] | Potency [2] | outcome [3] | Potency [4] | Potency [5] | Potency [9]

C=C(C)c1ccccc1
inactive: Potency [1] | Potency [2] | outcome [3] | Potency [4] | Potency [5] | Potency [11] | Potency [8] | Potency [9]

CC(=O)C(C)=O
inactive: Potency [1] | Potency [2] | outcome [3] | Potency [4] | Potency [6] | Potency [11] | Potency [8] | Potency [7] | Potency [9]

O=C(O)/C=C/c1ccc(O)c(O)c1
inactive: Potency [1] | Potency [2] | outcome [3] | Potency [4] | Potency [5] | Potency [6] | Potency [7] | Potency [9] | Potency [10]

CC12CC3CC(C)(C1)CC(N)(C3)C2
inactive: Potency [1] | Potency [2] | outcome [3] | Potency [4] | Potency [5] | Potency [11] | Potency [7] | Potency [9] | Potency [10]

CC(C)(C)S
active: Potency [6] 7.34 µM | Potency [11] 41.3 µM
inactive: Potency [1] | Potency [2] | outcome [3] | Potency [4] | Potency [5] | Potency [9]

Cc1cc(CCCOc2c(C)cc(-c3noc(C(F)(F)F)n3)cc2C)on1
active: Potency [5] 21.1 µM | Potency [11] 21.9 µM | Potency [8] 8.71 µM
inactive: Potency [1] | Potency [2] | outcome [3] | Potency [4]
